Assay outcomes: PubChem, National Center for Advancing Translational Sciences (NCATS)
KB-3-1 tox – qHTS assay for MDR1-selective chemotherapeutics: Primary screen using the parental adenocarcinoma cell KB-3-1. KB-3-1 viability, CellTiter-Glo ATP luminescence, 72 h. Potency, µM (doses to about 46.1 µM), most hits filed as cytotoxic. 400,000 tested, 1.4% active. AID 1347075, 2019; also: nearly all actives have a fitted effect of over 60% in size
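KB-3-1 parental drug-naive adenocarcinoma cells in DMEM/10% FBS, incubated 72 h at 37 C with pin-transferred compounds across a concentration series. Viability by CellTiter-Glo luminescence; concentration-response curves fitted after normalization.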
ELG1 repair inh – qHTS screen for small molecules that inhibit ELG1-dependent DNA repair in human embryonic kidney (HEK293T) cells expressing luciferase-tagged ELG1 | HEK293T ELG1-luciferase reporter, luminescence, 16 h; DNA damage induced by 5-fluorouridine | Potency, µM (titrated, usually from 46.1 µM), usual class: inhibitors | 330,000 tested, 2.3% active | AID 504467, 2011; also: nearly all actives have a fitted effect of over 55% in size
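In this reporter screen, reduction of luminescence relative to DMSO vehicle indicated activity. Compounds and 5-fluorouridine were added together to 2,000 cells per well, incubated for 16 hr at 37 °C, then developed with ONE-Glo.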
SW480 rereplic – A quantitative high throughput screen for small molecules that induce DNA re-replication in SW480 colon adenocarcinoma cells; SW480 DNA re-replication, Hoechst DNA content imaging, 48 h; Potency, µM (titrated, usually from 46.1 µM), usual class: activators; 340,000 tested, 1.8% active; AID 624297, 2012; also: nearly all actives have a fitted effect of over 55% in size
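250 cells/well; 23 nL cpd via pin tool; 48 hr, 37 C, 5% CO2; Hoechst 40 min; imager read of total nuclear intensity, ex 405/em 500-530 nm.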
MCF10A rerep – A quantitative high throughput screen for small molecules that induce DNA re-replication in MCF 10a normal breast cells | MCF 10A DNA re-replication, Hoechst nuclear intensity, 48 h | Potency, µM (top dose mostly 46.1 µM), actives largely listed as activators | 350,000 tested, 2.9% active; also: nearly all actives have a fitted effect of over 50% in size
KB-V1 cytotox – qHTS assay for MDR1-selective chemotherapeutics: Primary screen using the drug-selected MDR subline cells KB-V1; KB-V1 MDR cells viability, CellTiter-Glo, 72 h; Potency, µM (doses to about 46.1 µM), hits mostly cytotoxic; 400,000 tested, 3.4% active; also: nearly all actives have a fitted effect of over 60% in size
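Luminescent ATP read-out (CellTiter-Glo, 10 min) measures survival of drug-selected KB-V1 MDR cells after 72 h, 37 degrees C compound exposure. Medium: phenol-red-free DMEM, 10% FBS. Values from fitted concentration-response curves.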
Of the large screens only hits and unclear results are named; the others gave an inactive call; ! = a repeat was not active. Most compounds without a hit are left out; they make up all but 8.1% or so of the library. Calls follow the shape of the dose curve; as a rule, active = well fitted curve in the direction sought with a large enough effect; inconclusive = small, poorly fitted or top-dose-only effect, or another doubt; inactive = no such curve, though single readings can be large; an effect the other way counts as inactive or inconclusive.

COCc1cc(C)n(CC(=O)NCc2ccccc2)c(=O)c1C#N	SW480 rereplic 18.4µM, KB-V1 cytotox inconclusive
COc1cc(C2c3cc4c(cc3OC(C)(N3CCCC3)C2C)OCO4)cc(OC)c1OC (configuration not stated)	KB-3-1 tox 1.5µM, SW480 rereplic 5.2µM, MCF10A rerep 0.65µM, KB-V1 cytotox 2.6µM (no result: ELG1 repair inh)
CC(=O)N(Cc1ccco1)Cc1cc2cccc(C)c2n2nnnc12	none (no result: KB-3-1 tox, SW480 rereplic, MCF10A rerep, KB-V1 cytotox)
COc1ccc(CCN2CC(C(=O)NCc3cc(C(C)C)no3)CCC2=O)cc1 (configuration not stated)	none
NC(=S)N=Nc1c(O)n(Cc2ccc(Br)cc2)c2ccccc12	KB-3-1 tox 3.26µM, ELG1 repair inh inconclusive, SW480 rereplic 8.2µM, MCF10A rerep 5.8µM, KB-V1 cytotox 4.61µM
Cn1ncc(Oc2ccc([N+](=O)[O-])cc2)c(Cl)c1=O	ELG1 repair inh inconclusive, SW480 rereplic inconclusive, MCF10A rerep inconclusive
Cc1cc(N2CCN(C/C=C/c3ccccc3)CC2)n2ncnc2n1	ELG1 repair inh inconclusive, KB-V1 cytotox 9.2µM
O=Cc1cc2c(cc1[B-](F)(F)F)OCO2	SW480 rereplic 16µM (no result: ELG1 repair inh)
CCOc1ccc(NC(=O)CC2C(=O)N(c3ccccc3)C(=O)N2CCc2cccs2)cc1 (configuration not stated)	SW480 rereplic inconclusive, KB-V1 cytotox 5.8µM!
Cc1ncc(COCc2ccccc2)c(CO)c1OCc1ccccc1	KB-V1 cytotox 18.4µM (no result: ELG1 repair inh)
COc1ccc(N2C(=O)CSC2c2cccs2)cc1 (configuration not stated)	SW480 rereplic 18µM, MCF10A rerep inconclusive, KB-V1 cytotox inconclusive
OCCCNc1nc(-c2ccc(Cl)cc2)nnc1-c1ccc(Br)cc1	KB-3-1 tox 23.1µM
COC(=O)c1ccccc1S(=O)(=O)N1CCC(C(=O)N2CCC2)CC1	none
COc1ccc(C(=O)Nc2ccccc2N2CCN(C(=O)C(C)C)CC2)cc1Cl	ELG1 repair inh 23µM
CCn1c(=O)cc(SCC(=O)N(C)Cc2ccccc2)c2ccccc21	ELG1 repair inh inconclusive, KB-V1 cytotox 4.6µM
CN(C)c1cccc(-c2nnc(SCCCC#N)o2)c1	ELG1 repair inh inconclusive, KB-V1 cytotox 21µM
CCOCc1cc(C2NC(=O)NC(C)=C2C(=O)OCC)ccc1OC (configuration not stated)	none
Cc1cccc(OCC(=O)Nc2ccc3c(c2)nc(CCN2CCN(c4ccccn4)CC2)n3C)c1	ELG1 repair inh 15µM, SW480 rereplic inconclusive
CC(=O)c1cccc(NC(=O)C2CCN(C(=O)c3cnn(-c4ccccc4)c3-n3cccc3)CC2)c1	none (no result: ELG1 repair inh, SW480 rereplic, MCF10A rerep)
CC(=O)N1CCc2c(sc3nc(SCC(C)C)n(-c4ccc(F)c(Cl)c4)c(=O)c23)C1	KB-3-1 tox inconclusive (no result: ELG1 repair inh, SW480 rereplic, MCF10A rerep)
CCC(=NCc1ccccc1)c1c(C(F)(F)F)[nH]n(-c2nc3ccccc3s2)c1=O	ELG1 repair inh inconclusive
NS(=O)(=O)c1ccc(N=Nc2c(-c3ccccc3)[nH]n(-c3nc(-c4ccccc4)cs3)c2=O)cc1	KB-3-1 tox inconclusive, ELG1 repair inh 5.2µM, SW480 rereplic 2.9µM, MCF10A rerep inconclusive, KB-V1 cytotox 21µM
CC(=O)Nc1nc(-c2ccc3c(c2)CCN3C(=O)C2CC2)c(C)s1	KB-3-1 tox inconclusive, ELG1 repair inh inconclusive, SW480 rereplic inconclusive, KB-V1 cytotox 15µM
CN(C(=O)CSc1nnc2n1CCCCC2)C1(C#N)CCCCC1	none
Cc1ccc(Nc2ncnc3ccccc23)cc1	ELG1 repair inh inconclusive, KB-V1 cytotox inconclusive
Cc1cccc(C(=O)NCC(=O)N(C)CC(=O)Nc2ccc(N3CCOCC3)cc2)c1	none
Cc1nc2[nH]c(=S)n(C)c(=O)c2nc1C	SW480 rereplic 25.9µM
CN=c1scc(-c2ccc([N+](=O)[O-])cc2)n1/N=C/c1ccco1	ELG1 repair inh inconclusive
CN(C)/C=N/c1[nH]ncc1C#N	none
C=CCn1c(-c2ccc(OC)cc2)nc2nc3ccccc3nc21	none
CC1=C(C(=O)Nc2ccccc2)C(c2ccccn2)n2nc(SCc3ccccc3Cl)nc2N1 (configuration not stated)	none (no result: ELG1 repair inh, SW480 rereplic, MCF10A rerep)
CCOC(=O)c1ccc(NC(=S)N2CCSC2c2ccc(Cl)cc2)cc1 (configuration not stated)	MCF10A rerep inconclusive, KB-V1 cytotox inconclusive
Cc1cc(C)n(C(=O)CNc2cccc(Cl)c2C)n1	none
COc1cccc(-c2nnc(NC(=O)c3ccc(S(=O)(=O)N4CCOCC4)cc3)o2)c1	KB-3-1 tox 5.8µM, ELG1 repair inh inconclusive, SW480 rereplic inconclusive, KB-V1 cytotox inconclusive
Cc1cc(C)nc(NS(=O)(=O)c2ccc(NC(=O)CSc3nc4ccccc4[nH]3)cc2)n1	none
Nc1c(C(=O)c2ccc(Cl)cc2)sc2nsc(SCCN3CCOCC3)c12	SW480 rereplic inconclusive, MCF10A rerep inconclusive
O=C(NCCCN1CCN(c2cccc(Cl)c2)CC1)c1nc(-c2ccncc2)no1	ELG1 repair inh inconclusive, KB-V1 cytotox 4.1µM
O=C(Nc1cc(Cl)cc(Cl)c1)c1ccc(Cn2c(=O)[nH]c3ccsc3c2=O)cc1	KB-3-1 tox 16.4µM, ELG1 repair inh inconclusive, MCF10A rerep 23.1µM
FC(F)Oc1ccc(NC(=S)NC23CC4CC(CC(C4)C2)C3)cc1	KB-3-1 tox 23.1µM, KB-V1 cytotox 16.4µM
Cc1ccc(NC(=O)CN2C(=O)NC3(CCC(C)CC3)C2=O)c(Cl)c1 (configuration not stated)	KB-V1 cytotox 18µM
COc1ccc(OC)c(/C=C/c2c([N+](=O)[O-])c(=O)n(C)c(=O)n2C)c1	KB-3-1 tox 21µM, ELG1 repair inh inconclusive
CC1CCN(S(=O)(=O)CCNC(=O)c2ccccc2)CC1	KB-V1 cytotox 13µM
CCOC(=O)C1=C(C)NC(=O)NC1/C=C\c1ccccc1 (configuration not stated)	MCF10A rerep inconclusive
CN1OC[C@@H]2CN[C@H](c3ccc(-c4cccc(F)c4)cc3)C[C@@H]21	none (no result: ELG1 repair inh, SW480 rereplic, MCF10A rerep)
CN(Cc1c(F)cccc1Cl)c1ccc(S(=O)(=O)N2CCOCC2)cn1	KB-3-1 tox inconclusive, ELG1 repair inh inconclusive, KB-V1 cytotox 18µM
